Data taken from PubChem BioAssay (NCATS).
Where “and” joins values, the source holds several entries; their conditions need not be identical. Identical values can stand only once. Results filed as inconclusive are left out. Where a call stands in place of a potency, no number is given. Calls of active or inactive are those of the source. Unless noted, the call rests on the fitted dose curve; in most records, active means well fitted curve in the direction sought with a large enough effect; inconclusive means small, poorly fitted or top-dose-only effect, or another doubt; inactive means no such curve, though single readings can be large; an effect the other way counts as inactive or inconclusive.

Experiments:
[1] = Cell Viability - Jurkat (AID 426;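 active means dose-dependent loss of cell ATP signal giving a full or clear fitted curve, ranked by lower potency value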; further: potency means the concentration at half of the fitted maximal effect); details: qHTS
Outline: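 Jurkat (clone E6-1, human T-cell leukemia) cells, 5000/well in complete medium, were exposed to compound for 40 hr at 37 °C. Viability was read as intracellular ATP by CellTiter-Glo luminescence; AC50 came from Hill fits of concentration-response data.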

[2] = target: Mitogen-activated protein kinase 10 (Mus musculus) (UniProt Q61831); test: JNK3 AlphaScreen Assay (AID 530; active means well fitted curve in either direction with a large enough effect, not every such curve was filed as active;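 further: kinase came from lysate of stimulated human HepG2 cells; signal reports phosphorylation of biotinylated GST-cJun 1-79 at Ser73 with 10 µM ATP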); details: JNK3 lysate, c-Jun phosphorylation; series mostly up to 11.4 µM
Outline: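 JNK3 came from HepG2 lysates pre-activated with IL-1beta and TNF-alpha and phosphorylated biotinylated GST-cJun (1-79) at 10 uM ATP, pH 7.6, room temperature. Compounds were titrated. AlphaScreen signal used anti-phospho-cJun (Ser73) antibody.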

[3] = Cell Viability - LYMP2-021 (AID 974); details: LYMP2-021 lymphoblastoid cells viability; series mostly up to 92.2 µM;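 further: compound exposure lasts 24 hours at 37 °C; nearly all actives have a fitted effect of over 55% in size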; further: potency means the concentration at half of the fitted maximal effect
Outline: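 Human lymphoblastoid cells (2500/well) were preincubated 5 hr at 37 C, then exposed to compounds for 24 hr at 37 C in complete medium. Intracellular ATP was read by CellTiter-Glo luminescence; AC50 came from Hill-equation fits of concentration-response data.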

[4] = Cell Viability - LYMP2-014 (AID 983); details: LYMP2-014 lymphoblastoid cells, viability qHTS; series mostly up to 92.2 µM; further: nearly all actives have a fitted effect of over 50% in size; further: potency means the concentration at half of the fitted maximal effect
Outline: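 Human lymphoblastoid cells (2500/well) were pre-incubated 5 hr at 37 C, then exposed to compounds in complete medium for 24 hr at 37 C. Intracellular ATP was read by CellTiter-Glo luminescence after 30 min at room temperature; AC50 from Hill fits.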

[5] = Cell Viability - LYMP2-016 (AID 984); details: LYMP2-016 lymphoblastoid cell viability, qHTS; series mostly up to 92.2 µM; further: nearly all actives have a fitted effect of over 55% in size; further: potency means the concentration at half of the fitted maximal effect
Outline: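 Concentration-dependent ATP depletion measured in LYMP2-016 lymphoblastoid cells, 24 h, 37 C; luciferase-based luminescent detection; Hill-equation AC50.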

[6] = qHTS assay for small molecule antagonists of peroxisome proliferator-activated receptor delta signaling (AID 588535); details: HEK293T PPARd-UAS-bla, beta-lactamase FRET ratio, 18 h; 460 nm channel;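 further: cells co-treated with a PPAR-delta agonist as stimulator during compound exposure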
Outline: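 GeneBLAzer PPAR-delta-UAS-bla HEK293T cells in medium with 2% charcoal/dextran FBS were preincubated 5 hrs at 37 C, then given compounds, incubated 18 hrs at 37 C, and read by CCF4 beta-lactamase fluorescence; IC50 from Hill fits.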

[7] = target: Peroxisome proliferator-activated receptor gamma (Homo sapiens) (UniProt P37231); test: qHTS assay for small molecule antagonists of peroxisome proliferator-activated receptor gamma signaling (AID 588537; active means well fitted inhibition curve with a large enough effect in the signal ratio, with a control signal flat, not every such curve was filed as active; the % refers to the signal ratio;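 further: reporter cells co-stimulated with 50 nM rosiglitazone agonist during compound treatment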); details: HEK293 PPARg-UAS-bla, beta-lactamase ratio, antagonist mode; series mostly up to 76.8 µM
Outline: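 PPAR-gamma-UAS-bla HEK293 cells (3000/well, 1% charcoal/dextran-stripped FBS) were preincubated 6-6.5 h at 37 C, given titrated compounds, then stimulated with 50 nM rosiglitazone for 16 h. Beta-lactamase activity was read with CCF4 dye; IC50 came from Hill fits.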

[8] = Cell Viability - H-4-II-E (AID 543); details: H-4-II-E rat hepatoma viability; series mostly up to 92.2 µM; further: nearly all actives have a fitted effect of over 35% in size
Outline: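 Rat hepatoma H-4-II-E cells (1500/well) were plated, incubated 5 hr at 37 °C, then exposed to compounds for 40 hr at 37 °C. Cellular ATP was read by CellTiter-Glo luminescence; AC50 came from Hill-equation fits of concentration-response data.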

[9] = MultiTox-Fluor Cytotoxicity Assay - LYMP1-001 - Live Cells (AID 947); details: LYMP1-001 lymphoblastoid cells, live-cell protease fluorescence viability; series mostly up to 92.2 µM
[10] = Cell Viability - LYMP1-003 - Assay at 40 hr (AID 964); details: LYMP1-003 lymphoblastoid viability; series mostly up to 92.2 µM; further: nearly all actives have a fitted effect of over 60% in size
Outline: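 Human lymphoblastoid LYMP1-003 cells, 2500/well in complete medium, rested 5 hr at 37 C, then exposed to compounds for 40 hr at 37 C. Viability read as intracellular ATP by CellTiter-Glo luminescence; AC50 from Hill fits of concentration-response data.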

[11] = Cell Viability - LYMP2-025 (AID 976); details: LYMP2-025 lymphoblastoid cell viability; series mostly up to 92.2 µM
Outline: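 Human lymphoblastoid LYMP2-025 cells (2500/well) were pre-incubated 5 hr at 37 C, then treated with compounds for 24 hr at 37 C in complete medium. Viability was read as intracellular ATP by CellTiter-Glo luminescence; AC50 from Hill fits.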

[12] = Cell Viability - LYMP2-018 (AID 985); details: LYMP2-018 lymphoblastoid cells, viability (qHTS); series mostly up to 92.2 µM;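 further: compound exposure lasted 24 hr at 37 °C; nearly all actives have a fitted effect of over 50% in size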; further: potency means the concentration at half of the fitted maximal effect
Outline: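 Human lymphoblastoid cells (2500/well) were pre-incubated 5 hr at 37 C, then exposed to compounds for 24 hr at 37 C in complete medium. Viability was read as intracellular ATP by CellTiter-Glo luminescence; AC50 values came from Hill-equation fits.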

[13] = target: Retinoic acid receptor RXR-alpha (Homo sapiens) (UniProt P19793); test: qHTS assay for small molecule antagonists of retinoid X receptor alpha signaling (AID 588546; active means well fitted inhibition curve with a large enough effect in the signal ratio, with a control signal flat, not every such curve was filed as active; the % refers to the signal ratio;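 further: cells stimulated with 9-cis-retinoic acid as agonist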); details: HEK293T RXRa-UAS-bla, beta-lactamase ratio, antagonist mode
Outline: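 Beta-lactamase reporter inhibition, read as CCF4 fluorescence ratio (ex 405, em 460/530 nm) after 2 h at RT. HEK293T UAS-bla cells, 2500/well, were stimulated with 9-cis-RA at 500 or 100 nM final alongside test compound for 18 h at 37 C.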

[14] = Cell Viability - LYMP2-004 (AID 966); details: LYMP2-004 lymphoblastoid cell viability, qHTS; series mostly up to 92.2 µM; further: nearly all actives have a fitted effect of over 65% in size; further: potency means the concentration at half of the fitted maximal effect
Outline: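 Human lymphoblastoid cells (2500/well) in complete medium were treated with compounds for 24 hr at 37 C, then intracellular ATP was measured by CellTiter-Glo luminescence. AC50 values came from Hill-equation fits of concentration-response data.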

[15] = Cell Viability - LYMP2-007 (AID 979); details: LYMP2-007 lymphoblastoid cell viability; series mostly up to 92.2 µM;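 further: cells exposed to compound for 24 h before reading; nearly all actives have a fitted effect of over 60% in size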
Outline: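 Human lymphoblastoid cells (2500/well) were plated in complete medium, incubated 5 hr at 37 C, then exposed to compounds for 24 hr at 37 C. Intracellular ATP was read by CellTiter-Glo luminescence after 30 min at room temperature; AC50 from Hill fits.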

[16] = target: Vitamin D3 receptor (Homo sapiens) (UniProt P11473); test: qHTS assay for small molecule antagonists of vitamin D receptor signaling (AID 588541; calls by dose curve;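 further: receptor activated by calcitriol during compound treatment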); details: HEK293T VDR-UAS-bla, beta-lactamase ratio, antagonist mode; series mostly up to 76.7 µM
Outline: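 VDR-UAS-bla HEK293T cells (2000/well, 2% charcoal-stripped FBS) were treated with titrated compounds plus 1-alpha,25-dihydroxyvitamin D3 (50 nM or 3 nM final) for 16 h at 37 C. CCF4 beta-lactamase fluorescence was read; Hill fits gave IC50.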

[17] = target: Thyroid hormone receptor beta (Homo sapiens) (UniProt P10828); test: qHTS assay for small molecule antagonists of thyroid hormone receptor beta signaling (AID 588547; active means well fitted inhibition curve with a large enough effect in the signal ratio, with a control signal flat, not every such curve was filed as active; the % refers to the signal ratio;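 further: cells stimulated with 0.4 nM T3 agonist during compound exposure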); details: TR-UAS-bla HEK293, beta-lactamase ratio, antagonist mode, 18 h
Outline: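 TR-UAS-bla GripTite HEK293 cells in 2% charcoal/dextran FBS medium were preincubated 4 h at 37 C, given compound (0.59 nM to 92 uM) plus 0.4 nM T3 (final) for 18 h, then CCF4 for 2 h at RT; Hill fit gave IC50.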

[18] = qHTS assay for small molecule activators of the p53 signaling pathway (AID 651743; active means well fitted activation curve with a large enough effect in the signal ratio, not every such curve was filed as active; the % refers to the signal ratio); details: HCT-116 p53RE-bla, beta-lactamase FRET ratio, 16 h; activation: stronger effect = higher value
Outline: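 p53RE-bla HCT-116 cells with a stably integrated beta-lactamase reporter under p53 response elements were plated, rested 5 hours at 37 C/5% CO2, then exposed to compounds in DMSO for 16 hours at 37 C. LiveBLAzer B/G FRET substrate was read after 2 hours at room temperature.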

[19] = target: Bile acid receptor (Homo sapiens) (UniProt Q96RI1); test: qHTS assay for small molecule antagonists of farnesoid X receptor signaling (AID 588526; calls by dose curve); details: HEK293T FXR-UAS-bla, beta-lactamase ratio, antagonist mode; series mostly up to 76.7 µM
Outline: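 Concentration-response titrations were fitted to the Hill equation for half-maximal inhibition and maximal response, with data normalised to 50 uM chenodeoxycholic acid and DMSO control wells. Cells: FXR-UAS-bla HEK293T, dialyzed FBS.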

[20] = Cell Viability - NIH 3T3 (AID 541); details: NIH 3T3 cell viability, qHTS; activity change, negative = cytotoxicity: at 92.2 µM (top of the series); further: nearly all actives have a fitted effect of over 25% in size
Outline: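 NIH 3T3 mouse embryo fibroblasts (1000 cells/well) were plated in complete medium and treated with compound for 40 hr at 37 °C. Viability was read as intracellular ATP by CellTiter-Glo luminescence; AC50 values came from Hill-equation fits of concentration-response data.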

Sequence of Vitamin D3 receptor (Homo sapiens) (P11473 whole entry, looked up): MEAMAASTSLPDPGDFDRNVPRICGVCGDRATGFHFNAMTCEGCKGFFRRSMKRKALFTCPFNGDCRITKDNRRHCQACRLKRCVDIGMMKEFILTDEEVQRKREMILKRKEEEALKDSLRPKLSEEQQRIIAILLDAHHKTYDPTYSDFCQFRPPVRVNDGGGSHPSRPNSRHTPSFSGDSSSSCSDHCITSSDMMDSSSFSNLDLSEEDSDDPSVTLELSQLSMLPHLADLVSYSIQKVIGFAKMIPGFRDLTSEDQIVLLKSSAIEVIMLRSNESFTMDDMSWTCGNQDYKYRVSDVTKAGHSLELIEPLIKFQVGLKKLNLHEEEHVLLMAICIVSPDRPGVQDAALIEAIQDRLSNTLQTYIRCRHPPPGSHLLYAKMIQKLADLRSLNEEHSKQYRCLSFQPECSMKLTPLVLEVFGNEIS
Sequence of Peroxisome proliferator-activated receptor gamma (Homo sapiens) (P37231 whole entry, looked up): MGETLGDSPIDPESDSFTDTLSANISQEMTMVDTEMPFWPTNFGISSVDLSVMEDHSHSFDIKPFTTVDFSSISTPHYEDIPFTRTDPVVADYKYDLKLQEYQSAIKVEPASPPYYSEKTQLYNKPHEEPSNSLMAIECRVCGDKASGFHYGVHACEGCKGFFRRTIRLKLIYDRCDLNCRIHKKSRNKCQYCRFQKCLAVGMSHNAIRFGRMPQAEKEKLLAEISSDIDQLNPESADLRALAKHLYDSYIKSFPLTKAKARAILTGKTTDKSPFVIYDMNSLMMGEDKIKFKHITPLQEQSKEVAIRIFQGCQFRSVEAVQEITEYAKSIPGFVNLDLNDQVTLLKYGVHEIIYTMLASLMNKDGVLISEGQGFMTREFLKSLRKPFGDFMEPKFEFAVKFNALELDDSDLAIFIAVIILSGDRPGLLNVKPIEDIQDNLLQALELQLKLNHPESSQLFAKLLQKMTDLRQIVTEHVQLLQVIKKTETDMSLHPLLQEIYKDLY
Sequence of Retinoic acid receptor RXR-alpha (Homo sapiens) (P19793 whole entry, looked up): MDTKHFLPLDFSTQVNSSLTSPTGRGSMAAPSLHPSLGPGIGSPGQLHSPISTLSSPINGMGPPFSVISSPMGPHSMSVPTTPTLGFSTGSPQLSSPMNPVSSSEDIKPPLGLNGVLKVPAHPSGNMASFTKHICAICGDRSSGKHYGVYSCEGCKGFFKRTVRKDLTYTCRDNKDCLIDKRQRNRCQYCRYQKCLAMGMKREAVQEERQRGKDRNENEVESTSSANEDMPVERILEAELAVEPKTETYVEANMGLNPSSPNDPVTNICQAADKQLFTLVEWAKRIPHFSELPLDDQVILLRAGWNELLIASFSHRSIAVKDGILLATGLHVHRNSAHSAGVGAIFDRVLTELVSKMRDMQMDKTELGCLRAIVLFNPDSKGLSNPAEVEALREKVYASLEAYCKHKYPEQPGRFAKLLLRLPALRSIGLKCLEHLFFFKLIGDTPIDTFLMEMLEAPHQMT
Sequence of Thyroid hormone receptor beta (Homo sapiens) (P10828 whole entry, looked up): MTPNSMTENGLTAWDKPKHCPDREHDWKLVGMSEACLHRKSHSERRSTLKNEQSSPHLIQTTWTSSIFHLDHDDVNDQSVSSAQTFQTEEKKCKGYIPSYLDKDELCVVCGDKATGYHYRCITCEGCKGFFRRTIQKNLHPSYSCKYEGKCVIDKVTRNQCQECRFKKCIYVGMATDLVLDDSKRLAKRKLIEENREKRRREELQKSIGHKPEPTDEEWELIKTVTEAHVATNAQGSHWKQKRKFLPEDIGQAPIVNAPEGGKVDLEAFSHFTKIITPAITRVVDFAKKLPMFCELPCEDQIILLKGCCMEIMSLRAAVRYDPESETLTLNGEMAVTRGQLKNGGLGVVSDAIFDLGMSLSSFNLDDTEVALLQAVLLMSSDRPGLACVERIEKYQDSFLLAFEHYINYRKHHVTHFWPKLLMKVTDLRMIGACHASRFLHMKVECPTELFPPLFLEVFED
Sequence of Bile acid receptor (Homo sapiens) (Q96RI1 whole entry, looked up): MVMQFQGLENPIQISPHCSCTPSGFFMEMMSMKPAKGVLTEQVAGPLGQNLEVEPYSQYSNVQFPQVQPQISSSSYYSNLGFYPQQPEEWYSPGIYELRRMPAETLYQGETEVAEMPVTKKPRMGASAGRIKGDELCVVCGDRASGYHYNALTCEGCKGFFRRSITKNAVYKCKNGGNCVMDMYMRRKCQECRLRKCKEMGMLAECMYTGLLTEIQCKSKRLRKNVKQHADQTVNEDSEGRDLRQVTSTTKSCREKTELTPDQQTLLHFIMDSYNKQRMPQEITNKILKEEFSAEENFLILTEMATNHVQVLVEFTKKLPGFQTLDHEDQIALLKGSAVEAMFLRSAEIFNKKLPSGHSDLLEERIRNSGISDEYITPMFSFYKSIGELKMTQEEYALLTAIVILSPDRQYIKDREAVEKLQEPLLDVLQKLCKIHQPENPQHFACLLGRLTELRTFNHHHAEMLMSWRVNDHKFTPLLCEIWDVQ

SMILES: C/C=C/C=C/C=O
- Potency [1]: 29.4 µM (active)
- Potency [2]: inactive
- Potency [3]: 39.8 µM (active)
- Potency [4]: 39.8 µM (active)
- Potency [5]: 50.1 µM (active)
- max response [6]: 13.6%
- Potency [7]: inactive

SMILES: CCC(Cl)CC(Cl)C(Cl)C(Cl)C(Cl)C(C)Cl (centres undefined)
- Potency [1]: > 92 µM (inactive)
- Potency [8]: inactive
- Potency [9]: inactive
- Potency [10]: inactive
- Potency [3]: inactive
- Potency [11]: inactive
- Potency [12]: inactive
- max response [6]: -12%
- max response [13]: -1.06% (inactive)

SMILES: c1ccc(CSCc2ccccc2)cc1
- Potency [1]: > 92 µM (inactive)
- Potency [8]: inactive
- Potency [9]: inactive
- Potency [10]: inactive
- Potency [14]: inactive
- Potency [3]: inactive
- Potency [11]: inactive
- Potency [15]: inactive
- Potency [4]: inactive
- Potency [5]: inactive
- Potency [12]: inactive
- max response [6]: 13.7%
- Potency [7]: inactive
- Potency [16]: inactive
- max response [13]: 1.24% (inactive)
- activity change % (negative = inhibition) [17]: -5.66% (inactive)

SMILES: c1ccncc1
- Potency [1]: > 92 µM (inactive)
- Potency [8]: inactive
- Potency [10]: inactive
- Potency [3]: inactive
- Potency [11]: inactive
- Potency [4]: inactive
- Potency [5]: inactive
- Potency [12]: inactive
- Potency [7]: inactive
- activity change % (negative = inhibition) [17]: -8.3% (inactive)
- activation [18]: -0.205% (inactive)

SMILES: C1CCCNCC1
- Potency [1]: > 92 µM (inactive)
- Potency [3]: inactive
- Potency [15]: inactive
- Potency [5]: inactive
- Potency [12]: inactive
- max response [6]: -36.7%

SMILES: c1ccc(COCc2ccccc2)cc1
- Potency [1]: > 92 µM (inactive)
- Potency [8]: inactive
- Potency [14]: inactive
- Potency [11]: inactive
- Potency [15]: inactive
- Potency [5]: inactive
- Potency [12]: inactive
- Potency [19]: inactive
- Potency [7]: inactive
- max response [13]: -1.13% (inactive)
- activity change % (negative = inhibition) [17]: -18.1% (inactive)
- activation [18]: -1.51% (inactive)

SMILES: C=C1CC[C@H](O)C/C1=C/C=C1\CCC[C@]2(C)[C@@H]([C@H](C)CCCC(C)C)CC[C@@H]12
- Potency [1]: 27.5 µM (active)
- Potency [2]: inactive
- Potency [14]: 39.8 µM (active)
- Potency [4]: 50.1 µM (active)
- Potency [12]: 39.8 µM (active)

SMILES: CC(=O)OC1CC(C)OC(C)O1 (centres undefined)
- Potency [1]: > 92 µM (inactive)
- Potency [2]: inactive
- Potency [10]: inactive
- Potency [14]: inactive
- Potency [19]: inactive
- max response [6]: -8.33% and -2.28%
- Potency [7]: inactive

SMILES: c1ccc2c(c1)ccc1ccccc12
- Potency [8]: inactive
- Potency [9]: inactive
- Potency [10]: inactive
- Potency [14]: inactive
- Potency [3]: inactive
- Potency [11]: inactive
- Potency [15]: inactive
- Potency [4]: inactive
- Potency [12]: inactive
- Potency [19]: inactive
- max response [6]: -5.89%
- Potency [7]: inactive
- Potency [16]: inactive

SMILES: CCCCCCN
- activity change, negative = cytotoxicity [20]: -9.38% (inactive)
- Potency [8]: inactive
- Potency [3]: inactive
- Potency [4]: inactive
- Potency [5]: inactive
- Potency [12]: inactive
- max response [13]: 2.42% (inactive)
- activity change % (negative = inhibition) [17]: -5.98% (inactive)

SMILES: Cc1cccnc1
- Potency [2]: inactive
- activity change, negative = cytotoxicity [20]: -24.9% (inactive)
- Potency [10]: inactive
- Potency [3]: inactive
- Potency [11]: inactive
- Potency [4]: inactive
- Potency [5]: inactive
- Potency [12]: inactive
- max response [13]: 7.72% (inactive)
- activity change % (negative = inhibition) [17]: 13.1% (inactive)
